This is a sample that favours compounds with a hit; in the whole collection about 4.2% have one here.
AHR act = human AHR activation. P35869. AHR-responsive luciferase reporter cells, luminescence. activation, % at 5 µM. 320,000 compounds, 2.5% hits. AID 2796; in the data active means activation above about 47%
Target sequence (P35869 whole entry, looked up): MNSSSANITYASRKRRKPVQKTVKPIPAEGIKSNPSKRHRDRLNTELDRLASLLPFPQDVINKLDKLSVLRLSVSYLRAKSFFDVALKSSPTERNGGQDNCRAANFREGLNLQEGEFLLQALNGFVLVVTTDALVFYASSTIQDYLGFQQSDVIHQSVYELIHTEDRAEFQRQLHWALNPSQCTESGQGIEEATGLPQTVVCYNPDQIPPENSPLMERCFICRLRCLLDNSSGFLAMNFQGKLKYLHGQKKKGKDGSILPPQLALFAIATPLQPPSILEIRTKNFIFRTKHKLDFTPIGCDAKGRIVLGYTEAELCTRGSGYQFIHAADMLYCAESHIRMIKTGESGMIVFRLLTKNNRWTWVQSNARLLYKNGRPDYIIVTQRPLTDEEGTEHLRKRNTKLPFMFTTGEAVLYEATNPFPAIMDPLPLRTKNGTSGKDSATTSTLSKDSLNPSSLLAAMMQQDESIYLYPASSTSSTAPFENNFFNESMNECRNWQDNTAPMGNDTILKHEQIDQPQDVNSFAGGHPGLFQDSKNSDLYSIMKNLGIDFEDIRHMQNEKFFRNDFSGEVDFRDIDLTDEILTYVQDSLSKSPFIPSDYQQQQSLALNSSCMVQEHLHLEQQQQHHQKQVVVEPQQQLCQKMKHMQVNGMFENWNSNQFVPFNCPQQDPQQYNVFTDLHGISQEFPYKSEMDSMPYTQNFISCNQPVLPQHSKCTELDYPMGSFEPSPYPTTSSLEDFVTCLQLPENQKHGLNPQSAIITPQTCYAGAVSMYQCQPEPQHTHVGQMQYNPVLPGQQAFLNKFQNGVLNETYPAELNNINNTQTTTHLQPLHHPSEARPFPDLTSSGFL
GAA850 FXN act = activators of GAA850 frataxin (FXN) promoter. HEK293 lucGAA850 FXN promoter luciferase reporter, 24 h; percent of 10 µM SAHA response. 360,000 compounds, 0.56% hits. activation, % at 6 µM;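 active means activation above the average of all compounds screened plus 3 SD, cutoff fixed separately per campaign, cut at about 7.5% in these data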
Wnt act = activators of Wnt/beta-catenin signaling. Wnt/beta-catenin reporter cell assay, activator, plate reader. activation, % at 9.35 µM. 300,000 compounds, 1.2% hits. AID 743398; in the data active means activation above about 30%, passing the limit was not always enough; inconclusive means no clear call, values can overlap the other calls
MITF act = MITF TRPM1 promoter activation in melanoma cells; SK-MEL-5 TRPM1-promoter luciferase, 24 h; % of positive control, neutral wells = 0; activation, % at 12.5 µM; 300,000 compounds, 0.75% hits; AID 588334;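 active means mean activation of at least 80% with every replicate also reaching 80%; inconclusive means mean reaches 80% but some replicate falls short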
esBAF inh = SWI/SNF esBAF complex inhibition | mouse ES cells, Bmi1-luciferase knock-in reporter, 24 h; 100% = twice the neutral-well signal | reporter increase, % at 12.5 µM | 350,000 compounds, 2% hits | AID 602393; in the data active means activation above about 40%; inconclusive means no clear call, values can overlap the other calls;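 further: a rise in the Bmi1 reporter signal indicates esBAF inhibition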
Of the large screens only hits and unclear results are named; the others gave an inactive call.

CC(=O)c1c(C)[nH]c(C(=O)OCc2ccc([N+](=O)[O-])cc2)c1C	esBAF inh 41.1
Nc1nc(-c2ccc(-c3ccccc3)cc2)cs1	esBAF inh 59
O=C(NCC1COc2ccccc2O1)c1ccc(Br)s1 (configuration not stated)	esBAF inh 42
C/C=C/c1cnc2c(c1)C(=O)N([C@H](C)CO)C[C@H](C)[C@@H](CN(C)C(=O)c1cnccn1)O2	none (no result: AHR act, GAA850 FXN act, Wnt act, MITF act)
CN(C)S(=O)(=O)Oc1cccc(C(=O)Nc2ccc(Cl)c(Cl)c2)c1	esBAF inh 72 (no result: Wnt act)
O=C(Cc1cccnc1)N[C@H]1CC[C@H](CCNS(=O)(=O)c2ccccc2Cl)O[C@@H]1CO	none (no result: AHR act, GAA850 FXN act, Wnt act, MITF act)
Cc1ccc(S(=O)(=O)N(C)C[C@H]2Oc3ccc(NC(=O)C4CCCCC4)cc3CC(=O)N([C@@H](C)CO)C[C@H]2C)cc1	none (no result: AHR act, GAA850 FXN act, Wnt act, MITF act)
Nn1c(SCc2ccccc2)nnc1-c1ccccn1	esBAF inh 43.3 (no result: Wnt act, MITF act)
O=[N+]([O-])c1ccc(O)c(Nc2ncnc3ccc(Br)cc23)c1	AHR act 75.4 (no result: esBAF inh)
Cc1ccccc1NC(=O)Nc1ccc2c(c1)C(=O)N(C)[C@@H]1CC[C@H](CC(=O)O)O[C@@H]1CO2	none (no result: AHR act, GAA850 FXN act, Wnt act, MITF act)
Cc1nn2c(-c3ccccc3)ccnc2c1-c1ccccc1	Wnt act 40, MITF act inconclusive (no result: esBAF inh)
COc1ccc(NC(=O)c2ccc(S(=O)(=O)N(C)C)cc2)cc1	none (no result: esBAF inh)
CCOC(=O)N/N=C/C(Cl)=C/c1ccccc1	esBAF inh 56
COc1ccccc1S(=O)(=O)N(C)C[C@@H]1OCc2cn(nn2)CCCC(=O)N([C@@H](C)CO)C[C@@H]1C	none (no result: AHR act, GAA850 FXN act, Wnt act, MITF act)
CCCC(=O)c1ccc(N2CCCC2)c(F)c1	Wnt act 48.8, esBAF inh inconclusive
Cc1ccc(O)c(Nc2ncnc3ccc([N+](=O)[O-])cc23)c1	AHR act 50.4 (no result: MITF act)
CN(C)/C=C/C(=O)c1cnc(-c2ccccc2Cl)s1	AHR act 57 (no result: esBAF inh)
Cc1ccc(CONC(=O)c2ccc(C)cc2)cc1	Wnt act 38.5, MITF act 95.2, esBAF inh 43.5
CC(C)n1cnc2cc(NC(=O)c3ccco3)ccc21	none
CN(C[C@H]1[C@@H](c2ccccc2)[C@H](CO)N1C(=O)C1CCC1)C(=O)c1ccccn1	none (no result: AHR act, GAA850 FXN act, Wnt act, MITF act)
O=C(Nc1cccc2nsnc12)c1ccc(-c2ccc(Br)cc2)o1	AHR act 49 (no result: esBAF inh)
COc1cc(OC)cc(C(=O)Nc2ccc(-n3cnnn3)c(C)c2)c1	MITF act 108 (no result: esBAF inh)
COc1ccc(C)cc1NC(=O)CSc1nnnn1Cc1ccccc1	Wnt act 44 (no result: esBAF inh)
CCOC(=O)c1c(C)[nH]c(O)c1C=Nc1ccccc1	none (no result: MITF act)
CC(=O)Nc1nc(-c2ccc(Cl)cc2)nc(C)c1C(C)=O	AHR act 73 (no result: Wnt act, MITF act)
O=C(c1ccco1)N1CCN(c2ncnc3c(-c4ccccc4)nsc23)CC1	AHR act 66 (no result: esBAF inh)
O=C(C[C@H]1CC[C@@H]2[C@H](COC[C@@H](O)CN2C(=O)c2ccccc2F)O1)N1CCCCC1	none (no result: AHR act, GAA850 FXN act, Wnt act, MITF act)
Oc1[nH]c(=S)sc1C=C1N=c2ccccc2=N1	Wnt act 42 (no result: MITF act)
Cc1cc(OCc2cc(C(=O)NC(C)c3c(C)nn(C)c3C)no2)cc(C)c1Cl (configuration not stated)	esBAF inh 83
CCOc1ccc(C2NC(=O)c3ccccc3O2)cc1 (configuration not stated)	none (no result: Wnt act)
COC(=O)c1c(-c2ccccc2)noc1-c1ccccc1	AHR act 53 (no result: MITF act, esBAF inh)
Cc1noc(C)c1NC(=O)Nc1ccc2c(c1)C(=O)N([C@H](C)CO)C[C@H](C)[C@H](CN(C)CC1CCCCC1)OCCCC[C@@H](C)O2	none (no result: AHR act, GAA850 FXN act, Wnt act, MITF act)
CCCN1[C@H](C(=O)N(C)C)[C@@H](CO)[C@@H]2Cn3c(ccc(-c4cccc(F)c4)c3=O)[C@@H]21	none (no result: AHR act, GAA850 FXN act, Wnt act, MITF act)
O=C(NCc1ccco1)c1sc2cc(Cl)ccc2c1Cl	none
C[C@@H]1CCCCO[C@@H](CN(C)C(=O)CCCN(C)C)[C@H](C)CN([C@H](C)CO)C(=O)c2cc(NC(=O)Nc3ccc(C(F)(F)F)cc3)ccc2O1	none (no result: AHR act, GAA850 FXN act, Wnt act, MITF act)
O=C1c2ccccc2C(=O)c2cc(NC(=O)C3CC3)ccc21	AHR act 168 (no result: esBAF inh)
CC(=O)NCCC(=O)Nc1nc2ccc(Oc3ccccc3)cc2s1	MITF act 109
Cc1c(C(=O)OCCOC(C)C)[nH]c2c1C(=O)CC(c1ccco1)C2 (configuration not stated)	none (no result: Wnt act, MITF act)
CCOC(=O)[C@@H]1[C@H]2COc3ccc(Br)cc3[C@@H]2N2C(=O)N(c3cccc(Cl)c3)C(=O)[C@]12C	none
O=C(CSc1nccc(=O)[nH]1)c1c[nH]c2ccccc12	none
Cc1ccc(NC(=O)c2cc3cccc([N+](=O)[O-])c3[nH]2)cc1	AHR act 71 (no result: MITF act, esBAF inh)
COc1ccc(-c2cc3ccccc3[nH]2)cc1	Wnt act 54.1, MITF act inconclusive
Cc1noc(C)c1S(=O)(=O)N(C)C[C@H]1OCCCC[C@@H](C)Oc2ccc(NS(C)(=O)=O)cc2C(=O)N([C@@H](C)CO)C[C@@H]1C	none (no result: AHR act, GAA850 FXN act, Wnt act, MITF act)
O=C(c1ccco1)N1CCN(Cc2ccccc2F)CC1	none
C[C@@H]1CN([C@@H](C)CO)S(=O)(=O)c2ccc(C#CCN(C)C)cc2O[C@H]1CN(C)Cc1ccc(F)cc1	none (no result: AHR act, GAA850 FXN act, Wnt act, MITF act)
CC1Sc2n(c3ccccc3[n+]2C)N=C1c1ccccc1 (configuration not stated)	AHR act 74 (no result: esBAF inh)
C[C@@H]1CN([C@@H](C)CO)C(=O)CCCn2cc(nn2)CO[C@H]1CN(C)CC1CCCCC1	none (no result: AHR act, GAA850 FXN act, Wnt act, MITF act)
CCOC(=O)CN1C=C(c2ccc3ccccc3n2)C(C[N+](=O)[O-])c2ccccc21 (configuration not stated)	AHR act 67 (no result: Wnt act, esBAF inh)
COc1ccc(CN(C)C[C@H]2Oc3ccc(NS(C)(=O)=O)cc3C(=O)N([C@@H](C)CO)C[C@H]2C)cc1	none (no result: AHR act, GAA850 FXN act, Wnt act, MITF act)
Cc1ccccc1NC(=O)CC1C(=O)Nc2ccccc2N1CC(=O)N(C)C1CCS(=O)(=O)C1 (configuration not stated)	AHR act 60
Cc1ccccc1NC(=O)C1Cc2ccccc2CN1C(=O)c1ccco1 (configuration not stated)	esBAF inh 55
C[C@H]1CN([C@@H](C)CO)C(=O)Cc2cc(NC(=O)CCC(F)(F)F)ccc2O[C@H]1CN(C)C(=O)Nc1ccccc1	none (no result: AHR act, GAA850 FXN act, Wnt act, MITF act)
CCN(CC)c1ccc2cc(-c3nnc(-c4ccncc4)o3)c(=O)oc2c1	esBAF inh 44 (no result: AHR act, Wnt act)
C[C@@H](NC(=O)C[C@@H]1CC[C@@H]2[C@@H](COc3ccc(NS(=O)(=O)c4ccc(Cl)cc4)cc3C(=O)N2C)O1)c1ccccc1	none (no result: AHR act, GAA850 FXN act, Wnt act, MITF act)
COc1ccc(C(=O)Nc2cccc(C(=O)N/N=C/c3ccc(OC)cc3OC)c2)cc1	none
O=C(C[C@@H]1C=C[C@H](NS(=O)(=O)c2ccc(F)cc2)[C@H](CO)O1)NC1CCC1	none (no result: AHR act, GAA850 FXN act, Wnt act, MITF act)
NC(=O)Cc1nc(-c2ccc(Br)cc2)cs1	none (no result: esBAF inh)
COc1ccc(C)cc1NC(=O)c1ccc(OC(F)F)cc1	AHR act 70 (no result: esBAF inh)
O=C(N[C@@H]1CC[C@H](CCNC(=O)c2ccccc2F)O[C@H]1CO)c1ccc2c(c1)OCO2	none (no result: AHR act, GAA850 FXN act, Wnt act, MITF act)
Cc1ccc(NC(=O)C2CCN(S(=O)(=O)c3ccc4ccccc4c3)CC2)nc1	esBAF inh 57.7 (no result: AHR act)
N/C(=N\OC(=O)c1ccc(Br)o1)c1cccnc1	AHR act 53 (no result: esBAF inh)
COc1cc(NC(=O)c2cc3sccc3n2C)cc(OC)c1	Wnt act inconclusive, esBAF inh 42
C[C@H]1CCCCO[C@@H](CN(C)C(=O)Nc2ccc3c(c2)OCO3)[C@@H](C)CN([C@@H](C)CO)C(=O)c2cc(NC(=O)c3ccncc3)ccc2O1	none (no result: AHR act, GAA850 FXN act, Wnt act, MITF act)
CCC(C)(C)n1nnnc1C(c1cc2cc(C)ccc2[nH]c1=O)N1CCCC1 (configuration not stated)	GAA850 FXN act 10.0 (no result: Wnt act)
Nc1nc(-c2ccc(Oc3ccccc3)cc2)cs1	esBAF inh 68 (no result: MITF act)
CCCCSc1ncc(C(=O)OCC)c(N)n1	MITF act 112 (no result: Wnt act)
